Data from the supplement of paper PMC12350171.
Where a name gives a salt, the structure may show the parent alone. A number with no mark means an inactive call.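 Rule for the calls: active = normalised median growth AUC below 0.1 of DMSO control; inactive = AUC 0.1 or higher.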

Assays:
Assay in all cases: growth AUC normalised to DMSO control (median) (fraction of control); higher = less growth inhibition, active = hit call of the paper
Details in all cases: 20 µM
[1] = test system: P. vulgatus RND KO
Outline: (§1)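 After two overnight anaerobic passages, strains were inoculated at OD578 0.01 into mGAM in 96-well plates containing approved-drug library compounds at 20 μM and 1% DMSO. Growth was followed by reading OD578 hourly for 24 h within an anaerobic incubator. Area under the curve, taken by the trapezoidal rule up to the start of stationary phase, was normalised to same-plate vehicle wells, and the median of three biological replicates is listed.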

[2] = test system: P. vulgatus WT
Outline: as §1

[3] = test system: S. enterica typhimurium WT
Outline: as §1

[4] = test system: S. enterica typhimurium tolC KO
Outline: as §1
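Note: active when median AUC fell below 0.1.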

Structure (SMILES) | growth AUC normalised to DMSO control [1] | growth AUC normalised to DMSO control [2] | growth AUC normalised to DMSO control [3] | growth AUC normalised to DMSO control [4]
CC(=O)OC(C)OC(=O)C(C)c1ccc(-c2ccccc2)c(F)c1 (configuration not stated) [Flurbiprofen axetil] | 1.09 | 1.1 | 1.01 | 0.856
CC(=O)N[C@H]1[C@H]([C@H](O)[C@H](O)CO)OC(C(=O)O)=C[C@@H]1NC(=N)N [Zanamivir] | 1.06 | 1.1 | 1 | 1.02
CC(C(=O)O)c1ccc(N2CC=CC2)c(Cl)c1 (configuration not stated) [Pirprofen] | 1.08 | 1.06 | 1 | 1
CC(C)(C)C(=O)C(Oc1ccc(Cl)cc1)n1ccnc1 (configuration not stated) [Climbazole] | 0.968 | 0.984 | 0.993 | 0.953
CCOc1nc2cccc(C(=O)OCc3oc(=O)oc3C)c2n1Cc1ccc(-c2ccccc2-c2noc(=O)[nH]2)cc1 [Azilsartan medoxomil] | 0.988 | 0.962 | 1 | 0.998
CN(C)CCc1c[nH]c2ccc(Cn3cncn3)cc12 [Rizatriptan benzoate] | 1.02 | 1.03 | 1 | 0.994
CC[C@@H]([C@H](C)O)n1ncn(-c2ccc(N3CCN(c4ccc(OC[C@@H]5CO[C@@](Cn6cncn6)(c6ccc(F)cc6F)C5)cc4)CC3)cc2)c1=O [Posaconazole hydrate] | 0.87 | 0.875 | 1.01 | 0.979
CCOC(=O)[C@H](CCc1ccccc1)N[C@@H](C)C(=O)N1[C@H](C(=O)O)C[C@H]2CCCC[C@@H]21 [Trandolapril] | 0.986 | 0.992 | 1.01 | 0.998
Nc1c(CC(=O)O)cccc1C(=O)c1ccc(Br)cc1 [Bromfenac] | 1.04 | 1.04 | 1.01 | 0.999
O=C(Cn1cnnn1)N[C@@H]1C(=O)N2C(C(=O)O)=C(CSc3nncs3)CS[C@H]12 [Ceftezole] | 0.00781 (active) | 0.00376 (active) | 0.0119 (active) | 0.00306 (active)
CO[C@@H]1[C@@H](OC(N)=O)[C@@H](O)[C@H](Oc2ccc3c(O)c(NC(=O)c4ccc(O)c(CC=C(C)C)c4)c(=O)oc3c2C)OC1(C)C [Novobiocin sodium salt] | 0.0285 (active) | 0.021 (active) | 0.999 | 0.0104 (active)
N[C@@H](CCC(=O)N[C@@H](CS)C(=O)NCC(=O)O)C(=O)O [Glutathione] | 0.996 | 1 | 1 | 0.956
COc1ccc(-c2noc(CC(=O)O)c2-c2ccc(OC)cc2)cc1 [Mofezolac] | 0.999 | 1.03 | 1.01 | 0.998
COc1ccc(C[C@@H]2c3cc(OC)c(OC)cc3CC[N@+]2(C)CCC(=O)OCCCCCOC(=O)CC[N@@+]2(C)CCc3cc(OC)c(OC)cc3[C@H]2Cc2ccc(OC)c(OC)c2)cc1OC [Cisatracurium besylate] | 1.06 | 1.05 | 1.02 | 0.994
O=C(c1cc(O)c(O)c(O)c1)c1ccc(O)c(O)c1O [Exifone] | 0.975 | 0.993 | 0.986 | 0.995
CCOC(=O)c1ccc(C#Cc2ccc3c(c2)C(C)(C)CCS3)nc1 [Tazarotene] | 0.993 | 1.02 | 1 | 0.982
CC1(C)S[C@@H]2[C@H](NC(=O)C(C(=O)O)c3ccccc3)C(=O)N2[C@H]1C(=O)O (some centres not stated) [Carbenicillin disodium salt] | 0.0099 (active) | 0.00958 (active) | 0.0868 (active) | 0.00344 (active)
Cn1cc(C(=O)[C@@H]2CCc3[nH]cnc3C2)c2ccccc21 [Ramosetron hydrochloride] | 0.999 | 0.997 | 0.995 | 0.975
N[C@H](Cc1ccccc1)C(=O)O [D-phenylalanine] | 0.996 | 0.985 | 0.995 | 1
C[C@H]1COc2c(N3CCN(C)CC3)c(F)cc3c(=O)c(C(=O)O)cn1c23 [Levofloxacin] | 0.014 (active) | 0.0149 (active) | 0.00504 (active) | 0.00559 (active)
COc1ccc2c(c1)c(CC(=O)OC/C=C(\C)CC/C=C(\C)CCC=C(C)C)c(C)n2C(=O)c1ccc(Cl)cc1 [Indometacin farnesil] | 1 | 0.988 | 0.996 | 1.01
Nc1ccc(S(=O)(=O)Nc2ccc(Cl)nn2)cc1 [Sulfachloropyridazine] | 1.03 | 1.02 | 0.965 | 0.963

Structure (SMILES) | growth AUC normalised to DMSO control [1] | growth AUC normalised to DMSO control [2] | growth AUC normalised to DMSO control [3] | growth AUC normalised to DMSO control [4]
O=C1Nc2ccccc2C1(c1ccc(O)cc1)c1ccc(O)cc1 [Oxyphenisatin] | 1.04 | 1.04 | 0.994 | 0.99
COc1cc(C(=O)NC2CCCNC2)cc(OC)c1OC (configuration not stated) [Troxipide] | 1.07 | 1.1 | 0.998 | 0.995
Cc1nc(C)c(Cl)c(O)c1Cl [Clopidol] | 1.01 | 0.991 | 1.01 | 0.983
CNC(=O)OCc1cccc(COC(=O)NC)n1 [Pyricarbate] | 1.03 | 1.08 | 1.01 | 0.999
OCC(CO)N[C@H]1C[C@](O)(CO)[C@@H](O)[C@H](O)[C@H]1O [Voglibose] | 1.04 | 1.02 | 0.977 | 1.02
Cn1c([N+](=O)[O-])cnc1COC(N)=O [Ronidazole] | 0.0102 (active) | 0.00777 (active) | 0.999 | 0.923
N=C(N)Nc1ccc(C(=O)Oc2ccc3cc(C(=N)N)ccc3c2)cc1 [Nafamostat Mesylate] | 1.11 | 1.03 | 0.997 | 0.999
CC(C)Cc1ccc(CC(=O)O)cc1 [Ibufenac] | 1.06 | 1.06 | 1.01 | 0.981
CC[C@H](C)[C@H](NC(=O)[C@H](Cc1ccc(O)cc1)NC(=O)[C@@H](NC(=O)[C@H](CCCN=C(N)N)NC(=O)[C@@H](N)CC(=O)O)C(C)C)C(=O)N[C@@H](Cc1cnc[nH]1)C(=O)N1CCC[C@H]1C(=O)N[C@@H](Cc1ccccc1)C(=O)O [Angiotensin II (Human) Trifluoroacetic acid salt] | 1.1 | 1.1 | 0.997 | 1.02
NS(=O)(=O)c1cc2c(cc1Cl)NC(Cc1ccccc1)NS2(=O)=O (configuration not stated) [Benzylhydrochlorothiazide] | 1.08 | 1.1 | 1 | 0.994
CC(C)c1cc2c(cc1S(=O)(=O)O)[C@@]1(C)CCC[C@@](C)(C(=O)O)[C@@H]1CC2 [Ecabet sodium] | 1.01 | 1.02 | 1.01 | 0.988
COc1cc2c(cc1OC)C(=O)C(CC1CCN(Cc3ccccc3)CC1)C2 (configuration not stated) [Donepezil hydrochloride] | 0.997 | 1.01 | 0.997 | 0.981
NCCc1c[nH]cn1 [Histamine dihydrochloride] | 0.991 | 0.979 | 1 | 0.982
C[C@H](CCc1ccccc1)NC[C@H](O)c1ccc(O)c(C(N)=O)c1 [Dilevalol] | 1.02 | 1.05 | 0.996 | 1.01
N[C@@H](C(=O)N[C@@H]1C(=O)N2C(C(=O)O)=C(Cl)CC[C@H]12)c1ccccc1 [Loracarbef] | 0.00871 (active) | 0.00996 (active) | 0.018 (active) | 0.0264 (active)
CCOc1ccccc1C(N)=O [Ethenzamide] | 1.02 | 1.03 | 1 | 1
CCNC(=O)CCC/C=C\C[C@@H]1[C@@H](/C=C/[C@@H](O)CCc2ccccc2)[C@H](O)C[C@@H]1O [Bimatoprost] | 1.03 | 1.04 | 1.01 | 0.99
CCN[C@@H]1C[C@H](N)[C@@H](O[C@H]2OC(CN)=CC[C@H]2N)[C@H](O)[C@H]1O[C@H]1OC[C@](C)(O)[C@H](NC)[C@H]1O [Netilmicin sulfate] | 1.02 | 1.04 | 0.996 | 0.932
Cc1ccc(S(=O)(=O)NCl)cc1 [Chloramine-T hydrate] | 1 | 0.997 | 0.996 | 1
CCOC(=O)C1=C[C@@H](OC(CC)CC)[C@H](NC(C)=O)[C@@H](N)C1 [Oseltamivir phosphate] | 1.08 | 1.05 | 0.996 | 0.984
C/C(=C\C(=O)OCCCCCCCCC(=O)O)C[C@@H]1OC[C@H](C[C@@H]2O[C@H]2[C@@H](C)[C@H](C)O)[C@@H](O)[C@H]1O [Mupirocin] | 1 | 1.04 | 0.403 | 0.0105 (active)
